The source of these data is PubChem BioAssay (NCI).

Holding throughout (test): NCI-60 one-dose screen, 48 h (100 = growth as untreated, 0 = no growth, -100 = all killed)
The test system of one assay is SK-MEL-2 melanoma. Particulars: 10 µM unless noted.
Another assay has as its system EKVX NSCLC. Particulars: 10 µM unless noted.
A further assay concerns SN12C renal. Particulars: 10 µM unless noted.
The subject of another assay is UO-31 renal. The note with it: 10 µM unless noted.
The next assay has as its system TK-10 renal. Particulars: 10 µM unless noted.
Another assay deals with ACHN renal. The note with it: 10 µM unless noted.
For the next assay, the system named is CAKI-1 renal. Particulars: 10 µM unless noted.
In a further assay the test system is A498 renal. The note with it: 10 µM.
In the next assay the test system is HL-60(TB) leukemia. Particulars: 10 µM unless noted.
A further assay deals with CCRF-CEM leukemia. The note with it: 10 µM unless noted.
For the next assay, the system named is MOLT-4 leukemia. Particulars: 10 µM unless noted.
In a further assay the test system is SR leukemia. Particulars: 10 µM unless noted.
For another assay, the system named is RPMI-8226 leukemia. The note with it: 10 µM unless noted.
Another assay relates to OVCAR-8 ovarian. The note with it: 10 µM unless noted.
In the next assay the test system is OVCAR-5 ovarian. The note with it: 10 µM unless noted.
The test system of a further assay is OVCAR-4 ovarian. Particulars: 10 µM unless noted.
The test system of the next assay is SK-OV-3 ovarian. The note with it: 10 µM unless noted.
The next assay concerns IGROV1 ovarian. The note with it: 10 µM unless noted.
A further assay concerns OVCAR-3 ovarian. Particulars: 10 µM unless noted.
Another assay deals with HS 578T breast. The note with it: 10 µM unless noted.

About 83,000 compounds went through this panel and 20% of them were active in at least one assay; those are over-represented in the sample as a whole.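 Compound tested at a single concentration for 48 hours in 96-well plates; a percent growth value below 10 was scored as active.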 Unmarked numbers belong to inactive results. Active and inactive are the calls of the source.

With `CC(=O)OC1C(OC/C2=C/C3[C@@H](C(C)C)CC=C(C)[C@@H]3CC(OC(=O)/C=C/c3cn(C)cn3)[C@]3(C)C=C[C@@]2(O)O3)OCC(O)C1O` (some centres undefined), the growth was 45.6% in the assay with SK-MEL-2 melanoma; 33.9% with EKVX NSCLC; 44.2% in the assay on SN12C renal; 40.4% in the assay on UO-31 renal; 32.3% in the assay with TK-10 renal; 45% in the assay on ACHN renal. The growth was 37% in the assay on CAKI-1 renal; 13.2% in the assay with A498 renal; -3.65% (active) with HL-60(TB) leukemia; 22.5% with CCRF-CEM leukemia; 35.8% in the assay on MOLT-4 leukemia; 24.8% with SR leukemia. Besides, the growth is 4.84% (active) in the assay with RPMI-8226 leukemia; 32.7% with OVCAR-8 ovarian; 49.4% in the assay on OVCAR-5 ovarian; 43% with OVCAR-4 ovarian; 11.9% with SK-OV-3 ovarian; 33.6% in the assay with IGROV1 ovarian. Further, the growth with OVCAR-3 ovarian is 15.3%; with HS 578T breast, 21.8%.
Regarding `O=C(O)C(O)C(O)C1[O][Sb]([c]2ccc([N+](=O)[O-])cc2)[O]C1CO` (centres undefined), the growth with SK-MEL-2 melanoma is 115%; in the assay with EKVX NSCLC, 105%; with SN12C renal it was 90.4%; in the assay with UO-31 renal, 96.4%; in the assay with TK-10 renal, 98.4%; with ACHN renal, 101%. Also, the growth is 102% in the assay with CAKI-1 renal; 83.6% in the assay on A498 renal; 92.8% with HL-60(TB) leukemia; 98.5% in the assay with CCRF-CEM leukemia; 98.2% with MOLT-4 leukemia; 102% with SR leukemia. The growth in the assay with RPMI-8226 leukemia is 99.2%; with OVCAR-8 ovarian, 105%; in the assay on OVCAR-5 ovarian, 103%; with OVCAR-4 ovarian it was 112%; with SK-OV-3 ovarian, 129%; in the assay with IGROV1 ovarian it was 111%. The growth with OVCAR-3 ovarian was 114%.
With `COc1ccc(O)c(CNC(=O)CN2CCCC2=O)c1`, the growth in the assay on SK-MEL-2 melanoma is 103%; in the assay on EKVX NSCLC it was 100%; in the assay with SN12C renal it was 97.6%; in the assay with UO-31 renal it was 98.7%; in the assay on TK-10 renal, 105%; with ACHN renal it was 99.7%. Also, the growth in the assay on CAKI-1 renal was 97.4%; in the assay with A498 renal, 93.6%; in the assay with HL-60(TB) leukemia it was 142%; with CCRF-CEM leukemia, 26.4%; in the assay on MOLT-4 leukemia, 101%; in the assay with SR leukemia, 98.5%. Also, the growth was 99.4% in the assay on RPMI-8226 leukemia; 106% in the assay on OVCAR-8 ovarian; 95.1% with OVCAR-5 ovarian; 103% in the assay on OVCAR-4 ovarian; 112% in the assay on SK-OV-3 ovarian; 104% with IGROV1 ovarian. Also, the growth is 103% with OVCAR-3 ovarian and 94% in the assay with HS 578T breast.
For `C=C(C)[C@@]12OC3(/C=C/C=C/CCCCC)O[C@@H]1[C@@H]1[C@@H]4O[C@]4(CO)[C@@H](O)[C@]4(O)C(=O)C(C)=C[C@H]4[C@@]1(O3)[C@H](C)[C@H]2OC(=O)c1ccccc1`, the growth was 80.4% in the assay with SK-MEL-2 melanoma; 67.4% in the assay with EKVX NSCLC; 16.5% in the assay on SN12C renal; 39.7% in the assay on UO-31 renal; 47.1% in the assay on TK-10 renal; 42.9% in the assay on ACHN renal. Also, the growth with CAKI-1 renal was 69.8%; in the assay with A498 renal, -47.2% (active); in the assay with HL-60(TB) leukemia, -7.45% (active); with CCRF-CEM leukemia it was 45.8%; in the assay with MOLT-4 leukemia it was 31.2%; with SR leukemia it was 67.2%. For the same compound, the growth in the assay on RPMI-8226 leukemia was 66.4%; with OVCAR-8 ovarian, 82.6%; in the assay with OVCAR-5 ovarian, 107%; in the assay with OVCAR-4 ovarian, 72.2%; in the assay with SK-OV-3 ovarian, 102%; in the assay on IGROV1 ovarian it was 52.3%. For the same compound, the growth is 61.6% with OVCAR-3 ovarian and 4% (active) in the assay on HS 578T breast.
Take `C[n+]1c(/C=C/c2ccc(N(CCCl)CCCl)cc2)sc2ccccc21`: the growth was 74.1% in the assay with SK-MEL-2 melanoma; 83.4% in the assay on EKVX NSCLC; 37.4% with SN12C renal; 96.7% in the assay on UO-31 renal; 96.7% in the assay on TK-10 renal; 78.8% with ACHN renal. Also, the growth is 99.4% in the assay on CAKI-1 renal; 84.9% in the assay on A498 renal; 18.3% with HL-60(TB) leukemia; 27.9% with CCRF-CEM leukemia; 36.8% in the assay on MOLT-4 leukemia; 19.7% in the assay with SR leukemia. The growth was 27.5% with RPMI-8226 leukemia; 30% in the assay with OVCAR-8 ovarian; 103% in the assay with OVCAR-5 ovarian; 72.9% in the assay on OVCAR-4 ovarian; 55.1% in the assay on SK-OV-3 ovarian; 75% in the assay with IGROV1 ovarian. The growth was 25.5% in the assay with OVCAR-3 ovarian and 98.8% with HS 578T breast.
In the case of `CNC12C3C4C1C1C2C3C41C(=O)N[C@H](C(=O)N(C)[C@H](C[C@@H](OC(C)=O)c1nc(C(=O)N[C@@H](Cc2ccccc2)C[C@H](C)C(=O)OC)cs1)C(C)C)C1CC1` (some centres undefined), the growth in the assay on SK-MEL-2 melanoma is 25.4%; in the assay with EKVX NSCLC it was 30.9%; with SN12C renal, 31.5%; in the assay with UO-31 renal, 36.3%; with TK-10 renal it was 23.4%; in the assay with ACHN renal, 23.2%. Further, the growth was 87.9% with CAKI-1 renal; 21.3% with A498 renal; -34.9% (active) with HL-60(TB) leukemia; -1.11% (active) with CCRF-CEM leukemia; -1.54% (active) in the assay on MOLT-4 leukemia; -12.7% (active) in the assay with SR leukemia. The growth in the assay with RPMI-8226 leukemia was -6.94% (active); with OVCAR-8 ovarian, 20.1%; in the assay with OVCAR-5 ovarian, 56.6%; with OVCAR-4 ovarian, 44.5%; in the assay with SK-OV-3 ovarian, 40.7%; with IGROV1 ovarian, 17%. The figures for the growth with OVCAR-3 ovarian and in the assay on HS 578T breast were -32.9% (active) and 32.3%, respectively.
For the compound `Cc1ccc(C(Cc2ccccc2)NCCO)cc1` (centres undefined), the growth is 54.7% with SK-MEL-2 melanoma; 100% with EKVX NSCLC; 102% in the assay with SN12C renal; 86.1% in the assay with UO-31 renal; 88% in the assay on TK-10 renal; 89.6% in the assay with ACHN renal. For the same compound, the growth in the assay with CAKI-1 renal was 98%; in the assay on A498 renal it was 97.9%; with HL-60(TB) leukemia, 91.4%; in the assay with CCRF-CEM leukemia it was 98.5%; in the assay with MOLT-4 leukemia it was 88.2%; in the assay with SR leukemia, 105%. Besides, the growth is 92% with RPMI-8226 leukemia; 103% in the assay on OVCAR-8 ovarian; 55.4% with OVCAR-5 ovarian; 94.7% with OVCAR-4 ovarian; 75.8% with SK-OV-3 ovarian; 103% with IGROV1 ovarian. The growth was 100% in the assay with OVCAR-3 ovarian and 97.8% with HS 578T breast.
